The target in one experiment is GAA. The experiment is described as follows: pooled miR-30 sensor sort-seq; sequence = guide strand. As to conditions: shRNA.
Regarding TTGTGGTTCCGCATGAAGGGGT, the sensor-assay potency score (higher = more potent) was -0.144.
Regarding TAAACTGCAGGATTTCTGGCAC, the sensor-assay potency score (higher = more potent) was -0.0629.
Consider TAACACAGAGCAGCCCTCCAGG, for which the sensor-assay potency score (higher = more potent) is -0.565.
Consider TTAGCTGGATCTTTGATCGTGA, for which the sensor-assay potency score (higher = more potent) is 0.689.
TACTGCTGCACCACGCTCTTGG displayed a sensor-assay potency score (higher = more potent) of 0.362.

A further experiment concerns the target GAB3. Described as above. The conditions noted are these: shRNA.
Regarding TTTTGTGCTCTGGAGAGCCTGT, the sensor-assay potency score (higher = more potent) was -0.572.
In turn, TTTCCTTGAATCGTTATGCTTT registered a sensor-assay potency score (higher = more potent) of 0.221.
Take TTTTCTATCTCCAATCTGGTGT: the sensor-assay potency score (higher = more potent) worked out at 0.0351.
Still for that read-out and setting: then TTGACCAGCTATCACATCTGGT, with -0.37; and TTGCTGGAGTGCTTGTTCCTGT, with -0.331.

The values above are taken from the OligoGym collection.
Note: reference of the scale not given here.
